In PubChem BioAssay (Tox21):
Records with an inconclusive call do not appear. The source made the active and inactive calls. Unless noted, calls come from the whole dose curve; as a rule, active = well fitted curve in the direction sought with a large enough effect in the repeat runs; inconclusive = weak or mixed curves; inactive = no such curve, though single readings can be large; an effect the other way counts as inactive or inconclusive.

Key:
[1] = qHTS assay to identify small molecule antagonists of the thyroid receptor (TR) signaling pathway - cell viability counter screen (AID 743064); note: nearly all actives have a fitted effect of over 50% in size
Method in brief: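 Counter screen for cytotoxicity: compound plus T3 (1 nM final) on GH3.TRE-Luc cells, 23.5 h at 37 °C, then fluorescence viability readout with CellTiter-Fluor.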

[2] = qHTS assay to identify small molecule antagonists of the thyroid receptor (TR) signaling pathway (AID 743065); note: series mostly up to about 70 µM; nearly all actives have a fitted effect of over 55% in size
Method in brief: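 GH3.TRE-Luc rat pituitary cells (two TREs driving luciferase) were dosed with compound, then stimulated with 1 nM T3 (final) for 23.5 h at 37 C. ONE-Glo luminescence was the read-out, with CellTiter-Fluor fluorescence as the cytotoxicity counter-screen.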

[3] = system: thyroid hormone receptor (rat, GH3 cells); assay: qHTS assay to identify small molecule agonists of the thyroid receptor (TR) signaling pathway (AID 743066; calls by dose curve)
[4] = qHTS assay to identify small molecule antagonists of the estrogen receptor alpha (ER-alpha) signaling pathway - cell viability counter screen (AID 743074; calls by dose curve;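 note: HEK293 cells carrying ER-alpha-UAS-bla reporter stimulated with 17beta-estradiol; nearly all actives have a fitted effect of over 45% in size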)
[5] = qHTS assay to identify small molecule antagonists of the estrogen receptor alpha (ER-alpha) signaling pathway using the BG1 cell line - cell viability counter screen (AID 743081);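 note: compound given together with 17beta-estradiol as the ER stimulus; series mostly up to about 70 µM; nearly all actives have a fitted effect of over 45% in size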
Aromatase (Homo sapiens) = Aromatase (Homo sapiens) (UniProt P11511); assay: qHTS assay to identify aromatase inhibitors (AID 743083); note: series mostly up to about 70 µM; nearly all actives have a fitted effect of over 55% in size
Chain of Aromatase (Homo sapiens) (P11511 whole entry, looked up): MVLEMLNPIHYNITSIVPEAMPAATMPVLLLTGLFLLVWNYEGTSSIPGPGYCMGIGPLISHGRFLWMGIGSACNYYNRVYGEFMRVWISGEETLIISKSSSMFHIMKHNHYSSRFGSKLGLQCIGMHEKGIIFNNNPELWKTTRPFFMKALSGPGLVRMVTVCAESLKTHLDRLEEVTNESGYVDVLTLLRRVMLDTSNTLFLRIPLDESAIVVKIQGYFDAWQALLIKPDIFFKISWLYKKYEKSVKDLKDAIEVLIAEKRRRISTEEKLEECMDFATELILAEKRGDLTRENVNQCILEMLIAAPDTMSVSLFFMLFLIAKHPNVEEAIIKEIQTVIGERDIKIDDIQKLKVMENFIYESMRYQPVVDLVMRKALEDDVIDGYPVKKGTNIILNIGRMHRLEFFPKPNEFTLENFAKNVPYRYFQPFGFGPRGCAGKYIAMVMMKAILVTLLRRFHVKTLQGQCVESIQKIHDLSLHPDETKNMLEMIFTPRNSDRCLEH

[6] = qHTS assay to identify aromatase inhibitors - cell viability counter screen (AID 743084);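 note: cells stimulated with testosterone during compound exposure; nearly all actives have a fitted effect of over 55% in size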
[7] = target: Aryl hydrocarbon receptor (Homo sapiens) (UniProt P35869); assay: qHTS assay to identify small molecule that activate the aryl hydrocarbon receptor (AhR) signaling pathway (AID 743085);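 note: HG2L7.5c1 human HepG2 liver cells with stably integrated DRE-driven firefly reporter; series mostly up to about 70 µM; nearly all actives have a fitted effect of over 15% in size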
Chain of Aryl hydrocarbon receptor (Homo sapiens) (P35869 whole entry, looked up): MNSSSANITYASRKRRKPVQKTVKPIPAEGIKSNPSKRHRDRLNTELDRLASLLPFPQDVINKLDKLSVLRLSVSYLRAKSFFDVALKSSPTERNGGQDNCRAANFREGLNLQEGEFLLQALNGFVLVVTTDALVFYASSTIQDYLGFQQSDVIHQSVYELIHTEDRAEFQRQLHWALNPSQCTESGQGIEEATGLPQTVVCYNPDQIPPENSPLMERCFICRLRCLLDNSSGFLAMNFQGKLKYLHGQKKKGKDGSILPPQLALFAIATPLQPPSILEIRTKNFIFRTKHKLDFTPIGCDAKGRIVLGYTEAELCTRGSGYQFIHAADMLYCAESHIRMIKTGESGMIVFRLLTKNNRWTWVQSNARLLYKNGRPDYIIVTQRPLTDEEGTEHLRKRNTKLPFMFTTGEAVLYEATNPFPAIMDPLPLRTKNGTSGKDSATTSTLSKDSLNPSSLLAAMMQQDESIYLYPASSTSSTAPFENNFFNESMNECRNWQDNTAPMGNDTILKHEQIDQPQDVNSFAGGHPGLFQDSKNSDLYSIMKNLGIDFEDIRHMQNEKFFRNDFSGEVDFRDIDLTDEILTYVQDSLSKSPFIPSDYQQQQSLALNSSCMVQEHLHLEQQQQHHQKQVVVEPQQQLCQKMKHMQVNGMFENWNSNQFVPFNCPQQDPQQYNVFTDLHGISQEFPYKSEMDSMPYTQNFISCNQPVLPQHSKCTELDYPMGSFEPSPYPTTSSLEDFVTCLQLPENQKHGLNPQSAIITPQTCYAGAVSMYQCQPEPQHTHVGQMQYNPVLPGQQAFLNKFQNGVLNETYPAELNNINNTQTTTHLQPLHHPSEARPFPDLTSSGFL
Method in brief: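 Measured in HG2L7.5c1 cells: CellTiter-Fluor signal (30 min incubation, 37C) for viability, then luciferase luminescence (30 min, room temperature). Compound contact time was 24 h at 37C, following a 5 h pre-incubation.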

[8] = target: Peroxisome proliferator-activated receptor gamma (Homo sapiens) (UniProt P37231); assay: qHTS assay to identify small molecule agonists of the peroxisome proliferator-activated receptor gamma (PPARg) signaling pathway (AID 743094; active = well fitted activation curve with a large enough effect in the signal ratio in the repeat runs, not every such curve was filed as active; the % refers to the signal ratio)
Chain of Peroxisome proliferator-activated receptor gamma (Homo sapiens) (P37231 whole entry, looked up): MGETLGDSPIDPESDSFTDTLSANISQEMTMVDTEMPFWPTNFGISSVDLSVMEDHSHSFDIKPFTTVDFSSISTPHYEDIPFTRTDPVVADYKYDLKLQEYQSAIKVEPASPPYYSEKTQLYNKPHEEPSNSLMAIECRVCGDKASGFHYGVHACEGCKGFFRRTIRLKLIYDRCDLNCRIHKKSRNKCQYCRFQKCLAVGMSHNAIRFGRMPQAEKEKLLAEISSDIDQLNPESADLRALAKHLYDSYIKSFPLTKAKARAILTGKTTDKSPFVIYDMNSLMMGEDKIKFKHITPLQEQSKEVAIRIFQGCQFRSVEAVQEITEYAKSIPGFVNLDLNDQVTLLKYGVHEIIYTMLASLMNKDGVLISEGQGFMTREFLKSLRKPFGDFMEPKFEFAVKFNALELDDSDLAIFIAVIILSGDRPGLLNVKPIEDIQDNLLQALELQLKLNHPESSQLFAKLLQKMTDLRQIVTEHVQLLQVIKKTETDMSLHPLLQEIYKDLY
Method in brief: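 Following 5 h plating at 37C, PPARg-bla HEK293H cells receive compound or DMSO for 17 h; fluorescence intensity is recorded after LiveBLAzer B/G loading for 1 h at room temperature.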

[9] = target: Peroxisome proliferator-activated receptor gamma (Homo sapiens) (UniProt P37231); assay: qHTS assay to identify small molecule antagonists of the peroxisome proliferator-activated receptor gamma (PPARg) signaling pathway (AID 743191; calls by dose curve; note: series mostly up to about 63 µM; nearly all actives have a fitted effect of over 30% in size)
Method in brief: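 GeneBLAzer PPARg UAS-bla HEK293H cells, 5 h post-plating, exposed to compounds 17 h at 37C. LiveBLAzer B/G FRET substrate added for 1 h at room temperature; beta-lactamase reporter read by fluorescence intensity.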

[10] = qHTS assay to identify small molecule antagonists of the peroxisome proliferator-activated receptor gamma (PPARg) signaling pathway - cell viability counter screen (AID 743194); note: nearly all actives have a fitted effect of over 55% in size
Method in brief: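 Cytotoxicity counter screen in PPARg-bla HEK293H cells, same wells as reporter assay. Compounds plus 50 nM rosiglitazone (final) for 17 h at 37 C, then viability read by CellTiter-Glo luminescence.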

[11] = qHTS assay for small molecule agonists of the antioxidant response element (ARE) signaling pathway (AID 743202; active = well fitted activation curve with a large enough effect in the signal ratio in the repeat runs, not every such curve was filed as active; the % refers to the signal ratio)
Method in brief: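 ARE-bla HepG2 cells (beta-lactamase reporter under the antioxidant response element), plated 5 hours, then exposed to compounds 16 hours at 37 C. LiveBLAzer B/G FRET substrate added for 2 hours at room temperature; fluorescence intensity read.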

[12] = qHTS assay for small molecule agonists of the antioxidant response element (ARE) signaling pathway - cell viability counter screen (AID 743203; calls by dose curve; note: nearly all actives have a fitted effect of over 55% in size)
Method in brief: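 Compounds in DMSO were pinned onto ARE-bla HepG2 cells plated 5 hrs earlier at 2,000 cells/well. Sixteen hours later at 37C/5% CO2, CellTiter-Glo was added and luminescence measured after 30 min at room temperature.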

[13] = qHTS assay for small molecule activators of the heat shock response signaling pathway - cell viability counter screen (AID 743209); note: nearly all actives have a fitted effect of over 50% in size
Method in brief: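 Counter screen for cytotoxicity in HeLa HSE-bla reporter cells. Treatment was 5 h at 37 C; viability was detected by luminescent ATP assay (CellTiter-Glo) in the same wells as the beta-lactamase read.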

[14] = qHTS assay for small molecule activators of the heat shock response signaling pathway (AID 743210; active = well fitted activation curve with a large enough effect in the signal ratio in the repeat runs, with a control signal flat, not every such curve was filed as active; the % refers to the signal ratio; note: series mostly up to about 63 µM)
Method in brief: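 HSE-bla HeLa cells (beta-lactamase reporter under heat shock response elements), plated overnight, then exposed to compounds 5 h at 37 C; LiveBLAzer B/G FRET substrate added, 2.5 h at room temperature, fluorescence intensity read.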

[15] = qHTS assay to identify small molecule that activate the aryl hydrocarbon receptor (AhR) signaling pathway - cell viability counter screen (AID 743086);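 note: HepG2 liver cells carrying the AhR DRE luciferase reporter; series mostly up to about 70 µM; nearly all actives have a fitted effect of over 45% in size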
Method in brief: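 HepG2-AhR-luc (HG2L7.5c1) cells, 4000/well, treated 24 h at 37 C with compound; viability measured as CellTiter-Fluor fluorescence after 30 min in the same wells as the luciferase read.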

[16] = target: Estrogen receptor (Homo sapiens) (UniProt P03372); assay: qHTS assay to identify small molecule antagonists of the estrogen receptor alpha (ER-alpha) signaling pathway (AID 743069; active = well fitted curve in the direction sought with a large enough effect in the signal ratio in the repeat runs, not every such curve was filed as active; the % refers to the signal ratio)
Chain of Estrogen receptor (Homo sapiens) (P03372 whole entry, looked up): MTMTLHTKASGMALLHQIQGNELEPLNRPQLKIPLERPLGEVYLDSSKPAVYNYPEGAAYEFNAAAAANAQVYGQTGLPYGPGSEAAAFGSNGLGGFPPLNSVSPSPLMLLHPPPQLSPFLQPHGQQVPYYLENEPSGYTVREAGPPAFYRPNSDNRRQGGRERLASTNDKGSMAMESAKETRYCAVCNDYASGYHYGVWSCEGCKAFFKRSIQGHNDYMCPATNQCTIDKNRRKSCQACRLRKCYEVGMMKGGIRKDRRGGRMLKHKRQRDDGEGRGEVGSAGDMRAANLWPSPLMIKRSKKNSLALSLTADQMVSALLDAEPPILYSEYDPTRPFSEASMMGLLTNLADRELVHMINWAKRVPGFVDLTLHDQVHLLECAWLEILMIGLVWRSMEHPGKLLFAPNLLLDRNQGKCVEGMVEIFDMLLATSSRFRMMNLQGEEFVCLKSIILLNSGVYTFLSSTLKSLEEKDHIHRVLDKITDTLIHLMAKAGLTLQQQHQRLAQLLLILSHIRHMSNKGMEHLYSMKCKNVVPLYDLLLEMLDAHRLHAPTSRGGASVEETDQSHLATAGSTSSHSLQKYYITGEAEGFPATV
Method in brief: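 HEK293 ER-alpha-UAS-bla GripTite cells, held overnight in 2% charcoal-stripped FBS, 5,000 cells/well, preincubated 4 h, then compound plus 17beta-estradiol for 18 h at 37C. Beta-lactamase read by LiveBLAzer B/G FRET substrate, 2 h at room temperature.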

[17] = target: Estrogen receptor (Homo sapiens) (UniProt P03372); assay: qHTS assay to identify small molecule agonists of the estrogen receptor alpha (ER-alpha) signaling pathway (AID 743075; calls by dose curve)
[18] = target: Estrogen receptor (Homo sapiens) (UniProt P03372); assay: qHTS assay to identify small molecule agonists of the estrogen receptor alpha (ER-alpha) signaling pathway using the BG1 cell line (AID 743079); note: nearly all actives have a fitted effect of over 20% in size
[19] = qHTS assay to identify small molecule antagonists of the estrogen receptor alpha (ER-alpha) signaling pathway using the BG1 cell line (AID 743080; calls by dose curve;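 note: BG1 cells stimulated with 17beta-estradiol alongside compound; series mostly up to about 70 µM; nearly all actives have a fitted effect of over 25% in size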)
Method in brief: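 Luminescence from a 4×ERE-luciferase reporter in BG1-Luc-4E2 cells served as read-out. Cells, pre-cultured 5 days in stripped-serum phenol-red-free medium, were exposed to compound with 17beta-estradiol co-stimulation for 21.5 h at 37 C.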

Measured: Potency

CC(S)C(=O)NCC(=O)O (stereo not given)
inactive: [1] | [2] | [3] | [4] | [5] | Aromatase (Homo sapiens) | [6] | [7] | [8] | [9] | [10] | [11] | [12] | [13] | [14]

CC/C=C\CC1=C(C)CCC1=O
inactive: [1] | [2] | [3] | [4] | [5] | Aromatase (Homo sapiens) | [6] | [7] | [15] | [8] | [9] | [10] | [12] | [13] | [14]

CC1=CCC(C(C)C)=CC1
inactive: [1] | [16] | [4] | [17] | [18] | [19] | [5] | Aromatase (Homo sapiens) | [6] | [7] | [15] | [8] | [10] | [11] | [12] | [13]

Brc1ccc(-c2ccccc2)cc1
inactive: [1] | [2] | [3] | [5] | [7] | [15] | [10] | [11] | [12] | [14]

CCCC/C=C/C=C\C=O
inactive: [1] | [3] | [16] | [4] | [17] | [18] | [19] | [5] | Aromatase (Homo sapiens) | [6] | [7] | [15] | [8] | [10] | [12] | [13]

C=Cc1ccccn1
inactive: [1] | [2] | [3] | [5] | Aromatase (Homo sapiens) | [6] | [7] | [15] | [8] | [9] | [10] | [11] | [12] | [13] | [14]

CCCCCCOC(=O)CC
inactive: [2] | [3] | [16] | [4] | [17] | [18] | [19] | [5] | Aromatase (Homo sapiens) | [6] | [7] | [15] | [8] | [9] | [10] | [11] | [12] | [13] | [14]

C[C@H](N)[C@H](O)c1cccc(O)c1
inactive: [1] | [16] | [4] | [17] | [18] | [19] | [5] | Aromatase (Homo sapiens) | [6] | [7] | [15] | [8] | [9] | [10] | [12] | [13] | [14]

NCCN1CCOCC1
inactive: [1] | [2] | [3] | [5] | Aromatase (Homo sapiens) | [6] | [7] | [15] | [10] | [11] | [12] | [14]
